From PubChem BioAssay (NCI) come the findings set out here.

The structures appear in SMILES notation. This is part of a sample that, as a whole, favours compounds with a hit. Of some 83,000 tested, about 20% had one in any assay.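 Compound tested at a single concentration for 48 hours in 96-well plates; a percent growth value below 10 was scored as active.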 Values without a mark were called inactive. The source made the active and inactive calls.

The subject of one test is DU-145 prostate. Briefly: NCI-60 one-dose screen, 48 h (100 = growth as untreated, 0 = no growth, -100 = all killed). The following applies: 10 µM unless noted.
For `COc1ccc(C2=Nc3c(N)ncnc3NC(c3ccc4c(c3)OCO4)C2)cc1` (stereo unspecified), the growth is 97.1%.
Take `COc1ccc2occ(C3=C(c4c[nH]c5ccccc45)C(=O)N(O)C3=O)c2c1`: the growth was 102%.
For the molecule `NCCCNc1nc2ccccc2c2c(=O)c3cccc(Cl)c3sc12`, the growth was -14.3% (active).
For `O=c1c2cc(F)ccc2sc2c(NCCN3CCCCC3)nc3ccccc3c12`, the growth was 53.5%.
Turning to `Cc1ccc2c(c1)Sc1c(ccc3ccccc13)N2`, the growth was 82.9%.
With `CCCCCCCCCCCCCCCCCCOc1ccc(CC(=O)OCC[N+]2(C)CCCC2)cc1`, the growth is 106%.
With `CC(=O)OC[C@H]1OC(Sc2sc(C(=O)c3ccc(Br)cc3)c(N)c2-c2nc3ccccc3s2)[C@H](OC(C)=O)[C@@H](OC(C)=O)[C@@H]1OC(C)=O` (stereo partly specified), the growth is 35.8%.
With `O=C(O)c1ccc2c(c1)CCC2`, the growth was 118%.
For the molecule `COc1ccc(-c2[nH]c(=S)n(C(CC3(C)NCC(=O)N3n3c(-c4ccccc4)cc(C)nc3=S)c3ccc(OC)cc3)c(=O)c2Br)cc1` (stereo unspecified), the growth was 66.6%.
Take `C[C@H](NC(=O)[C@@H]1CSSC[C@@H](NC(=O)c2nc3ccccc3cc2O)C(=O)NCC(=O)N1C)c1ccccc1`: the growth was 32.2%.
As for `CCc1ccccc1-n1c(-c2ccc(Cl)cc2)cc(-c2ccc(Cl)cc2)c(C#N)c1=O`, the growth was 77.1%.
`COCCc1ccc(OCC(O)CNC(C)C)cc1` (stereo unspecified): the growth is 109%.
Still for that read-out and setting: the figure for `COc1ccc(/C=C/c2c(C(=O)/C=C/c3cccs3)c(C)nc3ccccc23)cc1` is 82.7%; for `COc1ccc(-c2nc3c(N)c(CO)c(C)nc3o2)cc1` it is 102%.
Take `CC(C)C(=O)Nc1n[nH]c2cc(-c3cccc(NS(=O)(=O)C4CC4)c3)ccc12`: the growth is 85.9%.
The same measure, in the same setting: the figure for `COc1ccc(-c2nc3ccc4[nH]ncc4c3c3c2CCCC3)cc1B(O)O` is 45.9%.
With `COc1cc(OC)cc(C2CC(=O)Nc3c2c(C)nn3-c2nc3ccccc3[nH]2)c1` (stereo unspecified), the growth is 53.3%.
On the same count and under the same terms, next, `CCOC(=O)c1c2ncccc2n2c(=O)n(-c3ccccc3C)nnc12`: 142%.
`CCN(CCNc1ccc(C)c2sc3ccccc3c(=O)c12)CC(C)(C)O`: the growth was 95.7%.
Regarding `CCCCNC(=O)Oc1ccc2c(=O)c3sc4c(=O)c5ccccc5c(=O)c4c3c(=O)c2c1`, the growth was -98.5% (active).
For `O=C(NCCCNc1cc(-c2cn(-c3ccccc3)nc2-c2cccc(O)c2)ccn1)c1ccc(F)cc1`, the growth was 48.4%.
On the same count and under the same terms, the figure for `CC(C)=C[C@@H]1c2c(c3ccccc3n(C)c2=O)O[C@H]2c3c(c4ccccc4n(C)c3=O)OC(C)(C)[C@@H]12` is 106%; for `CCN1CCN(c2nc(C)cc(NCc3cc(Nc4ccnc5cc(Cl)ccc45)ccc3F)n2)CC1` it is 38%; for `COc1ccc2c(c1)O/C(=C\c1cccc(OCC(=O)Nc3nc4ccccc4s3)c1)C2=O` it is 28.6%.
In the case of `Cc1nn(-c2ccccc2)c(Oc2ccc(Cl)cc2)c1/C=N\N=c1/sc2ccccc2n1C`, the growth is 108%.
As to `COc1cc(C2NC(=O)c3ccccc3N2)ccc1OCCCCCOc1c(OC)cc(C2=NOC(c3cc(OC)c(OC)c(OC)c3)C2)cc1OC` (stereo unspecified), the growth was 118%.
`COc1cc(C2CC(=O)Nc3c2c(C)nn3-c2nc3ccccc3[nH]2)c(OC)c(OC)c1OC` (stereo unspecified): the growth was 53.8%.
For `CC1(C)OC2C(CO[Si](C)(C)C(C)(C)C)OC(n3c(I)c(C#C[Si](C)(C)C)c(=O)[nH]c3=O)C2O1` (stereo unspecified), the growth is 107%.
Consider `CC(=O)N1C(=S)NC(=O)C1Cn1c(-c2ccccc2)nc2ccccc21` (stereo unspecified), for which the growth is 110%.
Still for that read-out and setting: next, `COCN1CCC2N(COC)CCC3N(COC)CCC1N23` (stereo unspecified): 111%; `C=CC(=O)Nc1cccc(Oc2nccc(Nc3nnc(C4CC4)s3)n2)c1`: 94.5%; `COc1ccc(N=Nc2ccc(O)c(=O)cc2)cc1`: 19.3%.
With `C=C1C(=O)O[C@H]2[C@H]1CC/C(COC(=O)C(=O)c1cn(C)c3ccc(OC)cc13)=C\CC[C@@]1(C)O[C@@H]21`, the growth was -79% (active).
Take `COc1cccc(-c2nn(-c3ccccc3)cc2-c2ccnc(NCCNC(=O)Nc3ccccc3)c2)c1`: the growth was 65.9%.
As to `COC(=O)[C@]12CC[C@@H](C)[C@H](C)[C@@H]1C1=CC[C@@H]3[C@@]4(C)C(C=O)=C[C@@](C)(COC(C)=O)[C@@H]4[C@H](O)C[C@@]3(C)[C@]1(C)CC2`, the growth was -73.1% (active).
`O=C(Nc1cccc(Cl)c1)c1cc(N=Nc2ccc([N+](=O)[O-])cc2Cl)ccc1O`: the growth was 116%.
On the same count and under the same terms, the figure for `COc1ccc(C2c3ccc4ccccc4c3Oc3nc(C)[nH]c(=O)c32)cc1` (stereo unspecified) is 114%; for `COC(=O)c1ccc(C2Nc3ccc(S(=O)(=O)Nc4ccc(C)c(C)c4)cc3C3OCCC23)cc1` (stereo unspecified) it is 100%.

Another test deals with K-562 leukemia. The description is as above. Particulars: 10 µM unless noted.
Take `COc1ccc(C2=Nc3c(N)ncnc3NC(c3ccc4c(c3)OCO4)C2)cc1` (stereo unspecified): the growth is 113%.
For `COc1ccc2occ(C3=C(c4c[nH]c5ccccc45)C(=O)N(O)C3=O)c2c1`, the growth was 87.3%.
As to `NCCCNc1nc2ccccc2c2c(=O)c3cccc(Cl)c3sc12`, the growth is -21.1% (active).
Take `O=c1c2cc(F)ccc2sc2c(NCCN3CCCCC3)nc3ccccc3c12`: the growth was -30.8% (active).
Take `Cc1ccc2c(c1)Sc1c(ccc3ccccc13)N2`: the growth was 39.7%.
Still for that read-out and setting: the figure for `CCCCCCCCCCCCCCCCCCOc1ccc(CC(=O)OCC[N+]2(C)CCCC2)cc1` is 92.2%; for `CC(=O)OC[C@H]1OC(Sc2sc(C(=O)c3ccc(Br)cc3)c(N)c2-c2nc3ccccc3s2)[C@H](OC(C)=O)[C@@H](OC(C)=O)[C@@H]1OC(C)=O` (stereo partly specified) it is 66.4%; for `O=C(O)c1ccc2c(c1)CCC2` it is 91.3%.
Still for that read-out and setting: next, `COc1ccc(-c2[nH]c(=S)n(C(CC3(C)NCC(=O)N3n3c(-c4ccccc4)cc(C)nc3=S)c3ccc(OC)cc3)c(=O)c2Br)cc1` (stereo unspecified): 14.8%.
For the molecule `C[C@H](NC(=O)[C@@H]1CSSC[C@@H](NC(=O)c2nc3ccccc3cc2O)C(=O)NCC(=O)N1C)c1ccccc1`, the growth is -30.9% (active).
Consider `CCc1ccccc1-n1c(-c2ccc(Cl)cc2)cc(-c2ccc(Cl)cc2)c(C#N)c1=O`, for which the growth was 66.1%.
For `COCCc1ccc(OCC(O)CNC(C)C)cc1` (stereo unspecified), the growth was 101%.
`COc1ccc(/C=C/c2c(C(=O)/C=C/c3cccs3)c(C)nc3ccccc23)cc1`: the growth is 43.1%.
With `COc1ccc(-c2nc3c(N)c(CO)c(C)nc3o2)cc1`, the growth is 91.5%.
Consider `CC(C)C(=O)Nc1n[nH]c2cc(-c3cccc(NS(=O)(=O)C4CC4)c3)ccc12`, for which the growth was 23.2%.
Take `COc1ccc(-c2nc3ccc4[nH]ncc4c3c3c2CCCC3)cc1B(O)O`: the growth is 59.8%.
For the molecule `COc1cc(OC)cc(C2CC(=O)Nc3c2c(C)nn3-c2nc3ccccc3[nH]2)c1` (stereo unspecified), the growth is 9.41% (active).
As to `CCOC(=O)c1c2ncccc2n2c(=O)n(-c3ccccc3C)nnc12`, the growth was 86.4%.
Take `CCN(CCNc1ccc(C)c2sc3ccccc3c(=O)c12)CC(C)(C)O`: the growth is -34.5% (active).
In the case of `CCCCNC(=O)Oc1ccc2c(=O)c3sc4c(=O)c5ccccc5c(=O)c4c3c(=O)c2c1`, the growth is -34.3% (active).
On to `O=C(NCCCNc1cc(-c2cn(-c3ccccc3)nc2-c2cccc(O)c2)ccn1)c1ccc(F)cc1`, for which the growth was 0.281% (active).
In the case of `CC(C)=C[C@@H]1c2c(c3ccccc3n(C)c2=O)O[C@H]2c3c(c4ccccc4n(C)c3=O)OC(C)(C)[C@@H]12`, the growth is 56.1%.
As for `CCN1CCN(c2nc(C)cc(NCc3cc(Nc4ccnc5cc(Cl)ccc45)ccc3F)n2)CC1`, the growth is -38.3% (active).
As for `COc1ccc2c(c1)O/C(=C\c1cccc(OCC(=O)Nc3nc4ccccc4s3)c1)C2=O`, the growth was 5.15% (active).
As for `Cc1nn(-c2ccccc2)c(Oc2ccc(Cl)cc2)c1/C=N\N=c1/sc2ccccc2n1C`, the growth was 81%.
Take `COc1cc(C2NC(=O)c3ccccc3N2)ccc1OCCCCCOc1c(OC)cc(C2=NOC(c3cc(OC)c(OC)c(OC)c3)C2)cc1OC` (stereo unspecified): the growth is 59.7%.
With `COc1cc(C2CC(=O)Nc3c2c(C)nn3-c2nc3ccccc3[nH]2)c(OC)c(OC)c1OC` (stereo unspecified), the growth was 20.5%.
On to `CC1(C)OC2C(CO[Si](C)(C)C(C)(C)C)OC(n3c(I)c(C#C[Si](C)(C)C)c(=O)[nH]c3=O)C2O1` (stereo unspecified), for which the growth is 67.5%.
On to `CC(=O)N1C(=S)NC(=O)C1Cn1c(-c2ccccc2)nc2ccccc21` (stereo unspecified), for which the growth was 101%.
Consider `COCN1CCC2N(COC)CCC3N(COC)CCC1N23` (stereo unspecified), for which the growth was 111%.
Still for that read-out and setting: the figure for `C=CC(=O)Nc1cccc(Oc2nccc(Nc3nnc(C4CC4)s3)n2)c1` is 81.9%; for `COc1ccc(N=Nc2ccc(O)c(=O)cc2)cc1` it is 2.95% (active); for `C=C1C(=O)O[C@H]2[C@H]1CC/C(COC(=O)C(=O)c1cn(C)c3ccc(OC)cc13)=C\CC[C@@]1(C)O[C@@H]21` it is 2.97% (active).
Regarding `COc1cccc(-c2nn(-c3ccccc3)cc2-c2ccnc(NCCNC(=O)Nc3ccccc3)c2)c1`, the growth is 28.2%.
With `COC(=O)[C@]12CC[C@@H](C)[C@H](C)[C@@H]1C1=CC[C@@H]3[C@@]4(C)C(C=O)=C[C@@](C)(COC(C)=O)[C@@H]4[C@H](O)C[C@@]3(C)[C@]1(C)CC2`, the growth was 4.82% (active).
Take `O=C(Nc1cccc(Cl)c1)c1cc(N=Nc2ccc([N+](=O)[O-])cc2Cl)ccc1O`: the growth is 26.3%.
Regarding `COc1ccc(C2c3ccc4ccccc4c3Oc3nc(C)[nH]c(=O)c32)cc1` (stereo unspecified), the growth was 90.6%.
With `COC(=O)c1ccc(C2Nc3ccc(S(=O)(=O)Nc4ccc(C)c(C)c4)cc3C3OCCC23)cc1` (stereo unspecified), the growth was 40.8%.
